Consider 14 compounds from PubChem BioAssay (NCI).

SMILES strings stand for the structures. Compounds without any hit were thinned out: in the full panel of roughly 83,000, 20% have a hit.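 Interpretation: 100, growth as untreated; towards 0, rising growth inhibition; 0, no net growth; 0 to -100, cell death. Compounds scoring below 10 were considered active.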 A number with no mark means an inactive call. Activity calls are given as the source filed them.

Test systems include NCI-H23 lung; NCI-H226 lung; NCI-H322M lung; HOP-62 NSCLC; NCI-H460 lung; NCI-H522 lung; A549/ATCC NSCLC; 786-0 renal; COLO 205 colon.
Common to all, as to assay: NCI-60 one-dose screen, 48 h (100 = growth as untreated, 0 = no growth, -100 = all killed)
Holding throughout (settings): 10 µM unless noted

Turning to `COc1cc(OC)c(Cl)cc1N`, the growth is 105% with NCI-H23 lung; 108% in the test on NCI-H226 lung; 110% in the test with NCI-H322M lung; 104% in the test on HOP-62 NSCLC; 103% with NCI-H460 lung; 94.8% with NCI-H522 lung. Also, the growth in the test with A549/ATCC NSCLC is 105%; with 786-0 renal, 111%; in the test with COLO 205 colon, 115%.

With `O=c1c2cc(Cl)ccc2oc2ccc(OCCCCCN3CCCCC3)cc12`, the growth was 75.1% in the test with NCI-H23 lung; 86.7% in the test with NCI-H226 lung; 89.7% in the test on NCI-H322M lung; 88.9% with HOP-62 NSCLC; 10.2% with NCI-H460 lung; 36.2% in the test on NCI-H522 lung. Further, the growth was 32.3% in the test on A549/ATCC NSCLC, 35.4% in the test on 786-0 renal and 10.6% in the test on COLO 205 colon.

Take `Cn1c(-c2ccccc2)cc(=O)n1-c1ccccc1`: the growth in the test on NCI-H23 lung is 96%; in the test on NCI-H226 lung, 102%; with NCI-H322M lung, 103%; in the test with HOP-62 NSCLC, 108%; in the test on NCI-H460 lung, 117%; in the test on NCI-H522 lung, 107%. The growth in the test on A549/ATCC NSCLC was 102%; with 786-0 renal, 107%; in the test on COLO 205 colon, 121%.

For the compound `Clc1cc(Cl)cc(-c2cnc3nonc3n2)c1`, the growth in the test with NCI-H23 lung was 77.3%; in the test on NCI-H226 lung it was 104%; in the test on NCI-H322M lung it was 95.1%; with HOP-62 NSCLC, 87.4%; with NCI-H460 lung, 106%; in the test with NCI-H522 lung, -69.3% (active). Further, the growth is 103% in the test with A549/ATCC NSCLC, 93.2% in the test on 786-0 renal and 72.5% with COLO 205 colon.

As for `COc1cc([N+](=O)[O-])cc(OC)c1OC`, the growth in the test with NCI-H23 lung is 107%; in the test with NCI-H226 lung, 112%; with NCI-H322M lung, 109%; with HOP-62 NSCLC, 110%; in the test on NCI-H460 lung, 109%; with NCI-H522 lung, 83.8%. Also, the growth with A549/ATCC NSCLC was 110%; in the test on 786-0 renal, 104%; in the test with COLO 205 colon, 127%.

With `O=C1SCN(Cc2ccccc2)CN1Cc1ccccc1`, the growth in the test with NCI-H23 lung is 91.2%; in the test with NCI-H226 lung, 96.2%; in the test on NCI-H322M lung, 95.3%; in the test on HOP-62 NSCLC, 102%; with NCI-H460 lung, 107%; in the test on NCI-H522 lung, 26.3%. The growth with A549/ATCC NSCLC was 99.1%; in the test with 786-0 renal it was 114%; in the test with COLO 205 colon, 116%.

For the compound `COc1ccc(C(=O)N2N=C(c3ccc(F)cc3)CC2c2cn(-c3ccccc3)nc2-c2ccccc2)cc1` (stereo unspecified), the growth was 51% in the test with NCI-H23 lung; 91.2% in the test with NCI-H226 lung; 80% in the test on NCI-H322M lung; 40.5% with HOP-62 NSCLC; 53.3% in the test with NCI-H460 lung; 52.4% in the test on NCI-H522 lung. Further, the figures for the growth in the test with A549/ATCC NSCLC, with 786-0 renal and in the test on COLO 205 colon were 41.1%, 69.6% and 57%, respectively.

Consider `CN1C(=O)N(C)C2C1NN=c1s/c(=C\c3ccsc3)c(=O)n12` (stereo unspecified), for which the growth in the test on NCI-H23 lung was 59.4%; in the test on NCI-H226 lung, 46.1%; with NCI-H322M lung it was 65.1%; in the test on HOP-62 NSCLC it was 46.8%; with NCI-H460 lung, 18.2%; with NCI-H522 lung, 26.4%. The growth in the test on A549/ATCC NSCLC is 42.2%; with 786-0 renal, 47.6%; with COLO 205 colon it was 41.1%.

Regarding `CC(C)(C)c1ccc(OC(=O)Nc2ccccc2)cc1`, the growth in the test on NCI-H23 lung was 103%; with NCI-H226 lung it was 106%; in the test on NCI-H322M lung, 94.4%; with HOP-62 NSCLC, 111%; with NCI-H460 lung it was 111%; in the test on NCI-H522 lung it was 100%. For the same compound, the growth in the test on A549/ATCC NSCLC is 99.3%; in the test on 786-0 renal, 83.8%; in the test with COLO 205 colon, 119%.

Consider `COc1cc(C2CC(c3ccc(Cl)cc3)=NN2C(C)=O)ccc1Oc1ccnc2cc(Cl)ccc12` (stereo unspecified), for which the growth with NCI-H23 lung is 64.1%; in the test with NCI-H226 lung, 19.5%; with NCI-H322M lung it was 53.3%; in the test with HOP-62 NSCLC it was 23.1%; in the test with NCI-H460 lung, 30.8%; with NCI-H522 lung it was 40.9%. In addition, the values for the growth in the test on A549/ATCC NSCLC, with 786-0 renal and in the test with COLO 205 colon were 42.6%, 33.6% and 26.2%, respectively.

As to `C=CCN1C(=O)/C(=c2\sc3n(c2=O)C2C(NN=3)N(CC)C(=O)N2CC)c2ccccc21` (stereo unspecified), the growth in the test on NCI-H23 lung was 26.7%; in the test on NCI-H226 lung, 62.7%; in the test on NCI-H322M lung it was 49.4%; in the test on HOP-62 NSCLC it was 32.4%; in the test with NCI-H460 lung, 9.1% (active); with NCI-H522 lung, -15.9% (active). Moreover, the growth in the test on A549/ATCC NSCLC was 23.9%; in the test on 786-0 renal it was 32.3%; with COLO 205 colon it was -14.2% (active).

On to `CCOC(=O)c1cc(C(=O)OCC)c(C)nc1C`, for which the growth with NCI-H23 lung was 102%; with NCI-H226 lung, 105%; in the test with NCI-H322M lung, 106%; in the test with HOP-62 NSCLC it was 102%; in the test with NCI-H460 lung it was 111%; in the test with NCI-H522 lung it was 103%. Further, the growth was 101% in the test with A549/ATCC NSCLC, 106% with 786-0 renal and 109% with COLO 205 colon.

Turning to `COc1ccc2nc(C)cc(Sc3nc4ccccc4s3)c2c1`, the growth was 29.4% in the test on NCI-H23 lung; 39.5% in the test on NCI-H226 lung; 60% with NCI-H322M lung; 57.5% in the test on HOP-62 NSCLC; 34.6% in the test on NCI-H460 lung; -20.9% (active) in the test with NCI-H522 lung. Moreover, the figures for the growth in the test with A549/ATCC NSCLC, in the test with 786-0 renal and in the test with COLO 205 colon were 35.7%, 73.8% and 33.7%, respectively.

On to `COc1ccc(Oc2nc(Nc3ccc(N4CCOCC4)cc3)ncc2NC(=O)Nc2cccc(OC)c2)cc1`, for which the growth with NCI-H23 lung was 72.2%; with NCI-H226 lung, 42.1%; in the test on NCI-H322M lung, 53.3%; with HOP-62 NSCLC, 64.7%; in the test with NCI-H460 lung, 41.5%; in the test with NCI-H522 lung, 23.7%. Moreover, the growth with A549/ATCC NSCLC is 41.7%; in the test on 786-0 renal it was 80.7%; in the test with COLO 205 colon, 17.8%.
